From PubChem
VDR inh: blocks the human vitamin D receptor; VDR-SRC2-3 peptide fluorescence polarization, 2 h; P11473; AID 504847; Potency, µM, inactives show max response, negative = inhibition, most hits filed as inhibitors; 0.93% of 400,000 active; further: on the % scale 0 is the no-effect control and ±100 the full control effect
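Fluorescence polarization assay of small-molecule disruption of VDR binding to coregulator peptide SRC2-3. Compounds and controls pin-transferred, then read after 2 h incubation at ambient room temperature.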
JMJD2A Tudor: blocks the human JMJD2A Tudor domain; Potency, µM (top dose mostly 114 µM), inactives show at the top dose activity change, negative = inhibition, hits mostly inhibitors; 4.4% of 390,000 active; AID 504339; AlphaScreen JMJD2A-Tudor / H3K4me3 peptide binding; further: on the % scale 0 is the no-effect control and ±100 the full control effect; nearly all actives have a fitted effect of over 50% in size
PLK1 PBD inh: PLK1 (human) polo-box domain binding inhibition | P53350 | Plk1 PBD binding of FITC phosphopeptide, fluorescence polarization | Potency, µM, for the others: max response, negative = inhibition, most hits filed as inhibitors | 2.8% of 360,000 active; further: series mostly up to about 57 µM; on the % scale 0 is the no-effect control and ±100 the full control effect; nearly all actives have a fitted effect of over 65% in size
HP1b binding inh: HP1-beta chromodomain-methylated histone interaction inhibition; P83916; AlphaScreen HP1-beta / biotin-H3K9me3 peptide binding; Potency, µM (doses to about 114 µM), for the others: at the top dose activity change, negative = inhibition, hits mostly inhibitors; 0.56% of 390,000 active; AID 540317; further: nearly all actives have a fitted effect of over 70% in size
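AlphaScreen: HP1-beta (50 nM) preformed 30 min with biotin-H3(1-18)K9me3 peptide (50 nM) in PBS pH 7.4, 0.01% Tween-20. Compound added for 30 min at RT, then streptavidin donor/nickel chelate acceptor beads (10 ug/mL) for 30 min.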
BAZ2B inh: blocks human BAZ2B; AlphaScreen BAZ2B-H3K14Ac peptide displacement; 4.4% of 360,000 active; Potency, µM (titrated, usually from 114 µM), for inactives: top-dose activity change, negative = inhibition, actives largely listed as inhibitors; AID 504333; Q9UIF8; further: on the % scale 0 is the no-effect control and ±100 the full control effect; nearly all actives have a fitted effect of over 60% in size
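AlphaScreen displacement of biotin-H3(5-23)K14Ac peptide (50 nM final) from BAZ2B (50 nM final) in PBS pH 7.4, 0.01% Tween-20; complex preformed 30 min RT, then compounds (top 110 uM) 30 min RT, beads 20 min dark.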
L3MBTL1 block: blocks human L3MBTL1. AlphaScreen L3MBTL1–H3K9me1 peptide binding. Q9Y468. AID 485360. Potency, µM (highest dose often 57.1 µM), for the others: at the highest dose activity, negative = inhibition, usual class: inhibitors. 0.66% of 230,000 active; further: on the % scale 0 is the no-effect control and ±100 the full control effect; nearly all actives have a fitted effect of over 60% in size
Target sequence (Q9Y468 whole entry, looked up): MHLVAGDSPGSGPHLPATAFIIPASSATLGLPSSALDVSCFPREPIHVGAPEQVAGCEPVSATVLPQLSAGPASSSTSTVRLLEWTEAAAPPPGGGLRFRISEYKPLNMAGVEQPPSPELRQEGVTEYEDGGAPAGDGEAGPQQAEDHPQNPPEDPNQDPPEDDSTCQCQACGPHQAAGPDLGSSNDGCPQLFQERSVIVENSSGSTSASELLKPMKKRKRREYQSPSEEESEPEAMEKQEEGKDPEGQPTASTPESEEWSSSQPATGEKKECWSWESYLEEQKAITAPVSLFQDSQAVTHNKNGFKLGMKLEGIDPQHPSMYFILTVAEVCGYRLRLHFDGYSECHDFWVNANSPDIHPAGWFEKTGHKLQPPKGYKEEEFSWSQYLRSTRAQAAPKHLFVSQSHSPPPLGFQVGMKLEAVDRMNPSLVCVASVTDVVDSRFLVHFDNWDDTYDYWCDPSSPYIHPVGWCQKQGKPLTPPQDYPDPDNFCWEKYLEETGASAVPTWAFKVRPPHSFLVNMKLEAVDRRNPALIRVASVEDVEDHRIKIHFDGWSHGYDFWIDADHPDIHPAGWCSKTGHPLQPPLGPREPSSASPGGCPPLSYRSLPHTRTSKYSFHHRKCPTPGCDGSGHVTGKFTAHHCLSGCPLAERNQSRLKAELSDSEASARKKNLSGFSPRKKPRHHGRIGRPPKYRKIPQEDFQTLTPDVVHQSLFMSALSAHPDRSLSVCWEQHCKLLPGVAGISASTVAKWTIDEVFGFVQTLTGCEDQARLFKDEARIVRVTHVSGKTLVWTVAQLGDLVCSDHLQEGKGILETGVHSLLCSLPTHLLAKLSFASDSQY
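AlphaScreen proximity signal between nickel-chelate acceptor and streptavidin donor beads (final 10 ug/mL) reports binding of 50 nM L3MBTL1 to 75 nM biotin-H3 K9me1 peptide; complex incubated with compounds 30 min at room temperature; cefsulodin titration as control.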
Numbers without * were called inactive; ? = inconclusive; . = no result shown; [ ] = remark or other dose. Hits are enriched below; roughly 6.9% of the tested compounds scored in any of these assays. The call rests on the fitted dose curve; in most records, active means well fitted curve in the direction sought with a large enough effect; inconclusive means small, poorly fitted or top-dose-only effect, or another doubt; inactive means no such curve, though single readings can be large; an effect the other way counts as inactive or inconclusive. Potency means the concentration at half of the fitted maximal effect.

SMILES | VDR inh | JMJD2A Tudor | PLK1 PBD inh | HP1b binding inh | BAZ2B inh | L3MBTL1 block
CC1(C)Cc2c(cnn2-c2ccccc2)C(NC(=O)CCCN2CCCC2=O)C1 (centres undefined) | -11% | -4% | -1% | 39% | -5% | .
O=C(NCCOc1ccccc1Cl)C(=O)NCCOc1ccccc1Cl | -16% | -4% | -1% | 44% | -2% | 7%
Cc1cc(C)c(OCCCCn2cnc3ccccc3c2=O)c(C)c1 | -2% | 1% | 0% | 56% | 18% | -1%
Cc1nc(C/C(=N\Nc2ccccc2)c2ccc(O)cc2O)cs1 | -29% | 50µM* | -9% | ? | 50µM* | ?
Cc1cccc(N2CCN(C3(c4ccccc4)C(=O)c4ccccc4C3=O)CC2C)c1 (centres undefined) | 8% | ? | . | ? | 8.9µM* | .
Cc1ccn2c(-c3n[nH]c(=S)n3Cc3ccccc3)c(C)nc2c1 | -5% | 3.5µM* | -16% | ? | -7% | 5%
CCn1cc(C(=O)O)c(=O)c2cc(F)c(N3CCN(C(=S)NC(=O)c4ccccc4Br)CC3)cc21 | -14% | -25% | -2% | -7% | 71µM* | .
CCOC(=O)c1cccc(OS(=O)(=O)Cc2ccccc2)c1 | -5% | 91% | -2% | 119% | . | .
O=C1OCCC1Sc1nnc(-c2ccc3c(c2)OCO3)o1 (centres undefined) | -18% | -4% | -3% | 45% | -1% | 8%
O=C(NNC(=S)NC(=O)c1cccs1)c1ccc(O)cc1 | 4% | -22% | -8% | 50% | 0% | .
COc1cccc(OCC(=O)NCCS(=O)(=O)N2CCN(c3ccccc3F)CC2)c1 | 6% | -15% | . | 12%[57 µM] | -5% | .
COc1ccc(NC(=O)N2C[C@H]3CON(C)[C@H]3C[C@H]2c2ccc(N3CCCCC3)cc2)cc1 | . | . | -1% | . | . | .
O=[N+]([O-])c1cccc(/C=N/N2CCN(Cc3ccc(Cl)cc3)CC2)c1 | 11% | 50µM* | -2% | ? | 20µM* | -24%
COc1ccc(OC)c(CNS(=O)(=O)c2ccc3[nH]c4c(c3c2)CCCCC4)c1 | -3% | 35µM* | . | ? | ? | .
COc1cc(CN(CCc2c(C)[nH]c3ccc(C)cc23)C(=S)NC(C)(C)C)cc(OC)c1OC | -2% | 50µM* | -5% | ? | ? | 0%
CC(C)(C)NC(=O)C(=O)NNC(=O)c1ccccc1 | -8% | 8.9µM* | 5% | 16% | ? | 2%
C=CCOc1ccc(/C=C/C(=O)OCC(=O)NCc2cccc(OC)c2)cc1 | -3% | 1% | -4% | 23% | 11% | 7%
Clc1ccc(CN2CCN(c3ncccn3)CC2)cc1 | -16% | 13µM* | -8% | 12% | ? | 4%
COc1ccc(NC(=O)CSc2n[nH]c(-c3ccco3)n2)cc1 | 0% | -6% | 0% | 56% | ? | 15%
O=C(CSc1ccc(S(=O)(=O)N2CCCC2)cn1)Nc1ccc([N+](=O)[O-])cc1C(F)(F)F | -22% | -26% | -10% | 7% | . | .
Cn1c(=O)c(C#N)c(-c2ccc(F)cc2)c2cc(C(=O)c3cc(Cl)cc(Cl)c3O)cnc21 | 4% | 45µM* | 27µM* | ? | 35µM* | -3%
Cc1ccc(-n2c(=O)c3oc4ccccc4c3n(Cc3ccccc3F)c2=O)cc1C | 12% | 8% | . | 40% | -39% | .
COc1ccc(NC(=O)CSc2nc(-c3cccc(C)c3)[nH]c2-c2ccccc2)cc1OC | 14% | ? | . | -14% | 22µM* | .
CS(=O)(=O)c1ccc(Sc2nc3ccccc3[nH]2)c([N+](=O)[O-])c1 | 10% | 11µM* | -4% | -6% | ? | -5%
CC(O)CN(CCC(N)=O)CCC(N)=O (centres undefined) | 13% | ? | -6% | -27% | 56µM* | 6%
SMILES | VDR inh | JMJD2A Tudor | PLK1 PBD inh | HP1b binding inh | BAZ2B inh | L3MBTL1 block
O=[N+]([O-])c1cccc(/C=N/n2c(C3CCCCC3)n[nH]c2=S)c1 | -5% | ? | -26% | 8% | 10% | -3%
CCn1c(CSc2nc3ccccc3[nH]2)nc2cc(C(=O)O)ccc21 | ? | ? | -19% | 5% | ? | .
O=C(NCCCN1CCN(CCCNC(=O)c2ccccc2F)CC1)c1ccccc1F | 3% | -9% | 0% | 46% | 8% | -1%[11.4 µM]
COc1ccc(C2=Nn3c(nnc3-c3cc(OC)ccc3OC)SC2)c(OC)c1 | . | 79µM* | . | . | . | .
COc1cccc(CN(C(=O)COc2ccccc2[N+](=O)[O-])C2CCS(=O)(=O)C2)c1 (centres undefined) | -19% | ? | 24µM* | 16% | -35%[57.1 µM] | .
Nc1nc(-c2ccccn2)nc(N)c1Cc1ccccc1F | -7% | ? | -11% | 42% | 6.3µM* | 4µM*
CCc1nnc(NS(=O)(=O)c2ccc(NC(=S)NC(=O)/C=C/c3ccc(OC)cc3)cc2)s1 | 1% | 32µM* | 27µM* | ? | ? | -15%
Cc1ccc2nc(NCc3ccccc3)c(C=NCc3cccnc3)c(=O)n2c1 | -4% | -1% | -9% | 35% | -23% | .
O=c1[nH]nc(Cc2ccc(-c3ccc(Cl)cc3)o2)c2ccccc12 | -13% | -17% | -8% | 6% | 4% | ?
Cc1ccc(NC(=O)CCC(=O)NNC(=S)Nc2ccc(F)cc2)c(C)c1 | 6% | -6% | 3% | 37% | ? | .
CCOc1ccc(NS(=O)(=O)c2ccc3c(c2)NC(=O)CCS3)cc1 | 2% | -8% | . | 12% | -1% | .
COc1ccc(CN2CCN(Cc3ccco3)CC2)cc1 | 15% | 4µM* | -2% | 20µM* | 20µM* | .
CCCCC(=O)N/N=C(/C)C1=C(C)C(C)(C)OC1=O | 4% | -19% | 3% | 35% | -2% | -22%
Cn1nnc(NC(=O)c2cccs2)n1 | 9% | -13% | 2% | 13% | 5% | 14%
COc1ccccc1OCCOCCOc1ccccc1Cl | -7% | 58% | -2% | 124% | 79% | 31%
C=CCc1cccc(Cl)c1OCCCNC1CCCC1 | -3% | 50µM* | -8% | 8% | ? | -6%
CN1CCN(C(=O)C2CCCN(S(=O)(=O)c3ccc(F)cc3)C2)CC1 (centres undefined) | -10% | 5.6µM* | -20% | ? | 32µM* | .
CC(=O)N1CCN(C(=O)c2ccc(OC3CCN(Cc4ccccn4)CC3)cc2)CC1 | -2% | -4% | -8% | 22%[57 µM] | -29% | .
Cc1ccc(/C=N/c2sc3c(c2C#N)CCCCC3)o1 | -6% | 56µM* | -15% | ? | 28µM* | -5%
NC(=O)C(=O)O | -7% | . | . | . | . | .
